In PubChem BioAssay AID687001 (Broad Institute, 2013):
Results with a measured potency or affinity are listed apart. Calls of active or inactive are those of the source.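 Rule for the calls: active = signal-lowering compounds whose fitted half-maximal concentration is at or below twice the top tested dose in every run; inconclusive = runs disagree, flat 30 to 70% inhibition, or poor curve fit; inactive = the rest.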

Molecular target: Protein S100-A4 (Homo sapiens) (UniProt P26447)
Experiment: human S100A4 peptide interaction inhibition curves – biochemical, fluorescence polarization, cherry-picked hits, dose response (AID 687001);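 note: 0% = DMSO neutral control wells and -100% = TFP positive control wells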
Conditions: FP, S100A4/TAMRA-myosin IIA peptide binding; series mostly up to 11 µM; activity change, negative = inhibition: at the top concentration

Sequence of Protein S100-A4 (Homo sapiens) (P26447 whole entry, looked up): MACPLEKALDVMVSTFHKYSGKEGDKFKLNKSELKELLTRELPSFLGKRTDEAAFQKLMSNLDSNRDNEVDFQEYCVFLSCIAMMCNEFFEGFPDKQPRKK

SMILES | activity change, negative = inhibition
CO[C@H]1CN(C)C(=O)c2cc(NC(=O)C3CC3)ccc2OC[C@H](C)N(C(=O)CN(C)C)C[C@H]1C | -1.28% (inactive)
C[C@@H]1CN([C@H](C)CO)C(=O)c2cccc(NC(=O)c3ccncc3)c2O[C@@H]1CN(C)C | -1.43% [at 10 µM] (inactive)
COc1ccc(C(CNC(=O)CNC(=O)c2ccc(F)cc2)N2CCCC2)cc1 (centres undefined) | -0.057% (inactive)
COc1ccc(C(C)(O)c2nc(-c3cccs3)cs2)cc1 (centres undefined) | -1.36% (inactive)
C[C@@H]1CN([C@H](C)CO)C(=O)c2cccc(NC(=O)CCCCCC(=O)Nc3ccccc3N)c2O[C@H]1CN(C)S(=O)(=O)c1cccs1 | 7.5% (inactive)
COc1cc(S(=O)(=O)NCc2ccccn2)ccc1Cl | -0.247% (inactive)
Nc1cccc2c(=O)[nH][nH]c(=O)c12 | -1.11% (inactive)
CC(=O)N1CC(C)Oc2ccc(S(=O)(=O)NC(CC(=O)O)c3cc(C)ccc3C)cc21 (centres undefined) | 0.235% (inactive)
C[C@@H]1CCCCO[C@@H](CN(C)C(=O)CCC(F)(F)F)[C@@H](C)CN([C@@H](C)CO)C(=O)c2cc(NC(=O)c3ccccc3)ccc2O1 | 1.8% (inactive)
C[C@@H]1CCCCO[C@@H](CN(C)S(=O)(=O)c2cn(C)cn2)[C@H](C)CN([C@@H](C)CO)C(=O)c2cc(NC(=O)C3CCCCC3)ccc2O1 | 0.768% (inactive)
Cc1cccc(NC(=O)CNC(=O)c2ccccc2Cl)n1 | 5.06% (inactive)
C[C@H]1CN([C@@H](C)CO)C(=O)c2cc(-c3cccc(C#N)c3)cnc2O[C@@H]1CN(C)Cc1cccnc1 | 2.31% (inactive)
S=c1[nH]c(-c2ccccc2)cn1-c1ccccc1 | -5.04% (inactive)
O=C(C[C@H]1CC[C@@H]2[C@H](COC[C@H](O)CN2C(=O)Nc2ccc3c(c2)OCO3)O1)N1CCN(c2ccccc2)CC1 | 5.56% (inactive)
O=C(C[C@@H]1CC[C@@H](NC(=O)CC2CC2)[C@H](CO)O1)NCc1ccc(Cl)cc1 | 3.57% (inactive)
CCOC(=O)[C@]12CCCC=C1N(Cc1ccccc1)C(=O)[C@H](CC(=O)NCCCN1CCCC1=O)C2 | 0.767% (inactive)
Cc1ccc(S(=O)(=O)N(C)C[C@H]2OCCCC[C@@H](C)Oc3ccc(NS(=O)(=O)c4c(C)noc4C)cc3C(=O)N([C@@H](C)CO)C[C@H]2C)cc1 | 33.5% (inactive)
COc1ccccc1NC(=O)N[C@H]1C=C[C@H](CC(=O)N2CCC(Cc3ccccc3)CC2)O[C@@H]1CO | -0.027% (inactive)
COc1cc(C(=O)NCCc2ncccc2C)ccc1OC1CCN(C(C)=O)CC1 | -2.25% (inactive)
CCCCN(C(=O)c1c(-c2ccccc2)noc1C)c1c(N)n(CCC)c(=O)[nH]c1=O | -4.5% (inactive)

SMILES | activity change, negative = inhibition
C[C@@H]1CN([C@@H](C)CO)C(=O)c2cc(NC(=O)c3ccncc3)ccc2O[C@@H]1CN(C)Cc1ccncc1 | 1.61% (inactive)
CCOc1ccc(/C=N/NC(=O)c2ccccc2C)cc1CN1CC2CC(C1)c1cccc(=O)n1C2 (centres undefined) | -2.24% (inactive)
CCOc1ccc(OCCNC(=O)c2cc(C3CC3)nc3c2cnn3C(C)C)cc1 | 0.95% (inactive)
CCOC(=O)C1(C)CCCN1C(=O)c1ccc(C(F)(F)F)nc1C (centres undefined) | -3.53% (inactive)
CCCNC(=O)Nc1ccc2c(c1)OC[C@H](C)N(C(=O)C1CC1)C[C@H](C)[C@@H](OC)CN(C)C2=O | -1.54% (inactive)
C[C@H](CO)N1C[C@H](C)[C@H](CN(C)CC2CC2)OCc2ccccc2-c2c(n(C)c3ccccc23)C1=O | 0.788% (inactive)
CCOc1ccc(C2C(C(=O)c3ccco3)=C(O)C(=O)N2CCN2CCOCC2)cc1OCC (centres undefined) | 3.37% (inactive)
CC(C)NC(=O)N(C)C[C@H]1Oc2ccc(NS(=O)(=O)c3ccc(F)cc3)cc2C(=O)N([C@H](C)CO)C[C@@H]1C | -5.89% (inactive)
C[C@@H]1CCCCO[C@@H](CN(C)S(=O)(=O)c2ccccc2)[C@@H](C)CN([C@@H](C)CO)C(=O)c2cc(NC(=O)CCCN(C)C)ccc2O1 | -9.67% (inactive)
COc1ccc2c3c(n(C)c2c1)[C@H](CO)N(C(=O)c1ccccc1)CC31CCN(C(=O)c2ccccc2)CC1 | 7.85% (inactive)
COc1ccccc1NC(=O)N[C@H]1CC[C@H](CCNS(=O)(=O)c2ccc(Cl)cc2)O[C@H]1CO | 4.41% (inactive)
CCc1cccc(C)c1NC(=O)COC(=O)C1CC(=O)N(CCc2ccc(OC)c(OC)c2)C1 (centres undefined) | -4.85% (inactive)
CSc1cccc(NC(=O)C2CCN(S(=O)(=O)c3ccc4c(c3)NC(=O)CO4)CC2)c1 | 4.28% (inactive)
COC(=O)[C@@]12C[C@@H](CC(=O)N3CCN(C(=O)c4ccco4)CC3)C(=O)N(CCc3ccc(OC)c(OC)c3)C1=CCC(C)(C)C2 | -1.37% (inactive)
Cc1ccc([N+](=O)[O-])cc1N=Nc1c(C)[nH]n(C(N)=S)c1=O | -7.89% (inactive)
COc1cc(Cl)ccc1OCc1cc(C(=O)N(C)Cc2nnc(C)o2)no1 | 0.129% (inactive)
C[C@@H]1CN([C@H](C)CO)C(=O)c2cc(NC(=O)Nc3ccc(C(F)(F)F)cc3)ccc2O[C@@H]1CN(C)C(=O)Nc1ccc(C(F)(F)F)cc1 | 0.398% (inactive)
COC(=O)C[C@@H]1CC[C@H](NC(=O)c2cnccn2)[C@@H](CO)O1 | -3.76% (inactive)
CCCc1cn(CC[C@@H]2CC[C@H](NC(=O)C3CCCC3)[C@H](CO)O2)nn1 | -4.03% (inactive)
